# Compounds without any hit were thinned out: in the full panel of roughly 83,000, 20% have a hit.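 How to read the values: 0–100, growth inhibition (40 = 60% inhibited); 0, no net growth; -100 to 0, cell death (-40 = 40% of starting cells died; -100 = all dead).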 Unmarked numbers belong to inactive results. Active and inactive are the calls of the source. The calls were made as follows: active = growth percent below 10; inactive = the rest.
# Columns and labels:
# Test in all cases: NCI-60 one-dose screen, 48 h (100 = growth as untreated, 0 = no growth, -100 = all killed)
# Settings in all cases: 10 µM unless noted
# NCI-H23 lung = system: NCI-H23 lung
# NCI-H226 lung = system: NCI-H226 lung
# NCI-H322M lung = system: NCI-H322M lung
# HOP-62 NSCLC = system: HOP-62 NSCLC
# NCI-H460 lung = system: NCI-H460 lung
# A549/ATCC NSCLC = system: A549/ATCC NSCLC
# 786-0 renal = system: 786-0 renal
# COLO 205 colon = system: COLO 205 colon
# DU-145 prostate = system: DU-145 prostate
# K-562 leukemia = system: K-562 leukemia
# MALME-3M melanoma = system: MALME-3M melanoma
# MDA-MB-231 breast = system: MDA-MB-231 breast
# RXF 393 renal = system: RXF 393 renal
# SF-268 CNS = system: SF-268 CNS
# SF-295 CNS = system: SF-295 CNS
# SF-539 CNS = system: SF-539 CNS
# UACC-257 melanoma = system: UACC-257 melanoma
# M14 melanoma = system: M14 melanoma
# HCT-15 colon = system: HCT-15 colon
# NCI-H522 lung = system: NCI-H522 lung
SMILES,growth (NCI-H23 lung),growth (NCI-H226 lung),growth (NCI-H322M lung),growth (HOP-62 NSCLC),growth (NCI-H460 lung),growth (A549/ATCC NSCLC) [%],growth (786-0 renal),growth (COLO 205 colon),growth (DU-145 prostate),growth (K-562 leukemia),growth (MALME-3M melanoma),growth (MDA-MB-231 breast),growth (RXF 393 renal),growth (SF-268 CNS),growth (SF-295 CNS),growth (SF-539 CNS),growth (UACC-257 melanoma) [%],growth (M14 melanoma),growth (HCT-15 colon),growth (NCI-H522 lung)
Nc1ccccc1-c1ccc([N+](=O)[O-])cc1,68.7%,87.6%,57%,53.1%,33.6%,63.3,46.7%,23.8%,59.3%,15.5%,111%,67%,111%,49.4%,44.2%,52.8%,78.9,44.7%,47.8%,
O=c1[nH]c(=O)n(C2CC(O)C(CO)O2)cc1C(F)(F)F (configuration not stated),-5.01% (active),57%,76%,33.1%,19.2%,,12.7%,,6.03% (active),62.4%,51.4%,102%,,30.7%,6.84% (active),8.46% (active),,15.8%,73.9%,-12% (active)
CN(C)c1ccc(/C=C\c2ccnc3ccccc23)cc1,13.1%,39%,90.6%,82%,86.9%,,65.1%,81.2%,85.1%,26.8%,84.8%,70.3%,,92.1%,61.6%,78.3%,80.9,83.9%,58.5%,-7.89% (active)
Nc1nc(Cl)c2[nH]cnc2n1,87%,101%,93.1%,95.2%,86.9%,,96.8%,103%,119%,118%,94.4%,111%,,101%,93.7%,97.4%,,97.7%,103%,96.2%
COc1ccc(/C=C2\NC(=S)NC2=O)cc1,113%,100%,95.2%,83.5%,104%,107,109%,88.2%,118%,117%,77.5%,94.5%,126%,106%,119%,98.3%,106,100%,93.5%,
CC(C)COCC(CN(Cc1ccccc1)c1ccccc1)N1CCCC1 (configuration not stated),60.7%,65.8%,78.8%,71.3%,43.8%,,68.2%,40.1%,70%,31.3%,84.3%,29.5%,,71.5%,63.6%,78.5%,,51.9%,55.7%,32.1%
O=C(CSCC(=O)N/N=C/c1ccccc1O)N/N=C\c1ccccc1O,40.8%,39.4%,15.7%,25.3%,14.2%,38.1,5.14% (active),17.2%,37.1%,10.8%,2.43% (active),42.7%,44.8%,28.9%,35.5%,25.6%,25.6,-4.57% (active),22.9%,
O=C(Cc1ccccn1)C(F)(F)C(F)(F)C(F)(F)F,104%,102%,116%,97.5%,111%,,104%,127%,112%,,110%,102%,125%,125%,,104%,,110%,109%,111%
CC(=O)Oc1ccc(C23c4ccccc4C2(OC(C)=O)c2cc(OC(C)=O)ccc23)cc1 (configuration not stated),96.2%,140%,107%,53.1%,88.7%,97,69.3%,95.5%,103%,63.4%,137%,73.9%,93.5%,94.3%,96.9%,100%,105,104%,65.8%,
Cn1c(=O)c2nc(SCc3ccccc3)n(C)c2n(C)c1=O,108%,102%,109%,107%,109%,99.2,109%,104%,117%,103%,143%,97.7%,112%,106%,117%,101%,111,107%,98.8%,
Nc1nc2ncc(CCNc3ccc(C(=O)NC(CCC(=O)O)C(=O)O)cc3)nc2c(=O)[nH]1 (configuration not stated),43.3%,102%,122%,90.6%,108%,,93.1%,118%,109%,127%,118%,115%,,110%,113%,94.3%,75.2,114%,98.2%,28%
CCN(CC)CCOc1ccc(C2=C(c3ccccc3)CCc3cc(OC)ccc32)cc1,-11.6% (active),58.6%,17.6%,-74.9% (active),-55.9% (active),,-82.3% (active),-69.6% (active),41.3%,-31% (active),-91.4% (active),-2.94% (active),,33.1%,-72.7% (active),-17.4% (active),,,6.79% (active),-25.3% (active)
CCCCOc1ccc(C(C)(C)c2ccc(OCCCC)cc2)cc1,103%,104%,99.1%,102%,113%,,91%,121%,107%,,98.7%,111%,125%,115%,,92.1%,,104%,107%,92.3%
Clc1ccc(-n2cnc3c(Cl)ncnc32)cc1Cl,87%,102%,64.8%,83.6%,101%,95.5,98.7%,92.2%,76.6%,61.1%,85%,87.5%,97.3%,78.3%,119%,104%,84.4,48.4%,60.4%,
CCC(c1ccccc1)c1noc(CCN(CC)CC)n1 (configuration not stated),99.5%,90.7%,109%,97.4%,103%,,108%,114%,100%,65.1%,93.8%,106%,33.3%,103%,108%,101%,,96.7%,108%,-8.89% (active)
COc1ccc2c(c1)C(=O)/C(=C/c1cccc(OCC(=O)c3ccccc3)c1)CC2,87.4%,75.9%,108%,101%,113%,,87.6%,136%,,33.4%,97.6%,83.6%,,91.8%,104%,93.5%,91.7,92.2%,89.7%,64.7%
C[n+]1ccc(Nc2ccc(NC(=O)c3ccc(Nc4cc[n+](C)c5ccc(N)cc45)cc3)cc2)cc1,104%,82.6%,146%,102%,82.6%,,97%,92.8%,119%,88.5%,142%,97%,,105%,72.7%,85.9%,,103%,99.9%,109%
C=CCCCCCCCCC(=O)[O][Sn]([CH2]CCC)([CH2]CCC)[CH2]CCC,-86.2% (active),-52.7% (active),-88.7% (active),-94.7% (active),-83.3% (active),,-96% (active),,-95.2% (active),-16.8% (active),-79.8% (active),-81.7% (active),-97.3% (active),-97.3% (active),-85.4% (active),-84.1% (active),,-91.1% (active),-73.3% (active),-53% (active)
